Measurements taken from ChEMBL document CHEMBL3988442, “University of Dundee, Small-Polar-MMV Screening Library” (2021).
For some assays here: Results with a measured potency or affinity are listed apart.

Legend:
Design in all cases: scale not given: direction of the effect not stated beside the values
[1] = biological target: Protein translocase subunit SecA (Escherichia coli (strain K12)) (UniProt P10408); assay: Assay to Identify E. coli SecA ATPase Inhibitors; type: functional; details: 30 µM
Sequence of Protein translocase subunit SecA (Escherichia coli (strain K12)) (P10408 whole entry): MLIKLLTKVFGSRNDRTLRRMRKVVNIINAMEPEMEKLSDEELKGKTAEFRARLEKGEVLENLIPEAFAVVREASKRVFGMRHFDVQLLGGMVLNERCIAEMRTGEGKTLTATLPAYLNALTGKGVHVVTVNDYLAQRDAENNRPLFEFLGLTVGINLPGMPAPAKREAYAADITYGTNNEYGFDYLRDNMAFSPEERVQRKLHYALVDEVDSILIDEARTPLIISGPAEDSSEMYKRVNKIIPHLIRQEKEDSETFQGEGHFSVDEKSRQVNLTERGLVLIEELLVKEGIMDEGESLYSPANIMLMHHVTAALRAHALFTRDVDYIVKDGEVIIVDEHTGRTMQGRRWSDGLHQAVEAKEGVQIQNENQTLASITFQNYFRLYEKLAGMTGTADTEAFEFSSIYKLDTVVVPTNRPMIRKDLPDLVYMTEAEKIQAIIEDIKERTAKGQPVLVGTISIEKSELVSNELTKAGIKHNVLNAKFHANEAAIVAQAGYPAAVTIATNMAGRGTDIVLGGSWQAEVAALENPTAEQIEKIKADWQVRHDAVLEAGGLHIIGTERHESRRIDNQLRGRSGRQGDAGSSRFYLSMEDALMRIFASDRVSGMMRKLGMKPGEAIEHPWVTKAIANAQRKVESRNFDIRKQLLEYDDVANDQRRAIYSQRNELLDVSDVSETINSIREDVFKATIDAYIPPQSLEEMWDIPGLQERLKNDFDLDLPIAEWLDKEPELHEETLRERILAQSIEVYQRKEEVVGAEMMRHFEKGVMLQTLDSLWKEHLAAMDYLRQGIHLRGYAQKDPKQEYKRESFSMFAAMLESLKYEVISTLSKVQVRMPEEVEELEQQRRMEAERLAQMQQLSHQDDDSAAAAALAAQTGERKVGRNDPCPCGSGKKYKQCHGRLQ

[2] = biological target: T1, Ubiquitin-activating enzyme e1, putative (Leishmania donovani (strain BPK282A1)) (UniProt E9BSI1); assay: Leishmania donovani Ubiquitin Activating Enzyme (LdE1); type: functional; details: 30 µM
T1 sequence (whole entry): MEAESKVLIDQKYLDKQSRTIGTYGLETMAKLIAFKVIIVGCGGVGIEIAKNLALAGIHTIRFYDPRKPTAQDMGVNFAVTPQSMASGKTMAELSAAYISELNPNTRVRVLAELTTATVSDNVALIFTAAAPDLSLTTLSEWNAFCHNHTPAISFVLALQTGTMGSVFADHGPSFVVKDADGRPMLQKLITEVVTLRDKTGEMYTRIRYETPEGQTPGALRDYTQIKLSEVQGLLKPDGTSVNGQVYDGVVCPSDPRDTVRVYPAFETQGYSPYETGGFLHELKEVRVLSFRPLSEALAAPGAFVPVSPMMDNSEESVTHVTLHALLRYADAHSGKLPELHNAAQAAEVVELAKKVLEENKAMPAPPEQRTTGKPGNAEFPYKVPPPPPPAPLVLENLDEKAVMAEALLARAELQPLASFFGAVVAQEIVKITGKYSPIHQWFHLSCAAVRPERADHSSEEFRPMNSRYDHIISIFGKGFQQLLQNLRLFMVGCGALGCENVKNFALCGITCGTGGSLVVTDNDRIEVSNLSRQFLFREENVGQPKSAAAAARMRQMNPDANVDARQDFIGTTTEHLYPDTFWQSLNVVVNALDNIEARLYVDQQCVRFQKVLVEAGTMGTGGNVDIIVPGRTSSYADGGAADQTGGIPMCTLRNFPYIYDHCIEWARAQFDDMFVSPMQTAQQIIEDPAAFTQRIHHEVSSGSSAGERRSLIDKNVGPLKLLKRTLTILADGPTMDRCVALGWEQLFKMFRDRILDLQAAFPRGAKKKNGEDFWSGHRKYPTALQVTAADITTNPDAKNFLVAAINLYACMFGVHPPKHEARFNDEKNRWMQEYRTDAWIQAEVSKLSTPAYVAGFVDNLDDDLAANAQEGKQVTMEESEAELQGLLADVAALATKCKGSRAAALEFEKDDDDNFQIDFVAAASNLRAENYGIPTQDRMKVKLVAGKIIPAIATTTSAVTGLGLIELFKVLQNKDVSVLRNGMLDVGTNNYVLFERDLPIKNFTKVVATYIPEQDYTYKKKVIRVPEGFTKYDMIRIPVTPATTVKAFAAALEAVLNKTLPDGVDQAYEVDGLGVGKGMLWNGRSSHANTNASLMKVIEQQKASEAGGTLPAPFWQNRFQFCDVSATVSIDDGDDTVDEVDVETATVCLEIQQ

[3] = biological target: AMP-activated protein kinase, AMPK (Homo sapiens) (UniProt P54646+O43741+P54619+Q9UGJ0+Q9Y478+Q13131+Q9UGI9); assay: AMP-dependent Kinase enzyme assay. An in vitro enzyme assay that detects ADP turnover that is directly proportional to AMPK activity. This uses naive AMPK that is activated during the assay with MK-8722; type: functional; details: 30 µM
[4] = biological target: Sialic acid-binding Ig-like lectin 9 (Homo sapiens) (UniProt Q9Y336); assay: Hs-Siglec9 ALPHAscreen SOP 20170721; details: 10 µM
Sequence of Sialic acid-binding Ig-like lectin 9 (Homo sapiens) (Q9Y336 whole entry): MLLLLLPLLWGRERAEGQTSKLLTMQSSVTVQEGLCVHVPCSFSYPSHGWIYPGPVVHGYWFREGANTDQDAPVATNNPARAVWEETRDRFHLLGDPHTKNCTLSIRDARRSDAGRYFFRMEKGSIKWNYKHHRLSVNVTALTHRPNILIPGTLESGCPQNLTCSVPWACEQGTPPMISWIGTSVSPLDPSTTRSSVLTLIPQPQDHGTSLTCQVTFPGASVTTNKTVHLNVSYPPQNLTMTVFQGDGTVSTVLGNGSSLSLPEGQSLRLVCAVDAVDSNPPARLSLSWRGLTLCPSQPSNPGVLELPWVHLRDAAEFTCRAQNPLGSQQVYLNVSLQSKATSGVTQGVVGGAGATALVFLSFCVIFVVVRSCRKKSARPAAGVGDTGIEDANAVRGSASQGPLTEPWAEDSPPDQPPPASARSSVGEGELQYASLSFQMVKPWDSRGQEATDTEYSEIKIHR

[5] = tested on: Trypanosoma cruzi; assay: Trypanosoma cruzi phosphomannomutase and mannose-1-phosphate guanylyltransferase assay; type: functional; details: 10 µM
[6] = biological target: T2, Arginase-2, mitochondrial (Homo sapiens) (UniProt P78540); assay: in vitro enzyme assay to detect the production of urea directly proportional to the activity of Arginase II; type: functional; details: 33.3 µM; also: in the data most compounds retested in dose-response had high values
T2 sequence (whole entry): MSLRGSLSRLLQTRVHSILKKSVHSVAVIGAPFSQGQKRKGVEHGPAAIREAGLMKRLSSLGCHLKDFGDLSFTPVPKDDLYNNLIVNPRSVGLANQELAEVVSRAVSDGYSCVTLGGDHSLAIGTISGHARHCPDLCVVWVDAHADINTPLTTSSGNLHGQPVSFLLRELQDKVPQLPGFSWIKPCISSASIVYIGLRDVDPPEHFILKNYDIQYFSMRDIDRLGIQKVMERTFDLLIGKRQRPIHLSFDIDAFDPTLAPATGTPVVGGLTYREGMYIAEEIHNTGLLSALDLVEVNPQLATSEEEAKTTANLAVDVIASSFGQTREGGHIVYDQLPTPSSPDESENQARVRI

[7] = biological target: T3, Proteasome subunit beta (Trypanosoma cruzi) (UniProt O96673); assay: Trypanosoma cruzi proteasome chymotrypsin-like activity (TcProtChymo) assay.; also: in the data most compounds retested in dose-response had high values; type: functional; details: 9.37 µM
T3 sequence (whole entry): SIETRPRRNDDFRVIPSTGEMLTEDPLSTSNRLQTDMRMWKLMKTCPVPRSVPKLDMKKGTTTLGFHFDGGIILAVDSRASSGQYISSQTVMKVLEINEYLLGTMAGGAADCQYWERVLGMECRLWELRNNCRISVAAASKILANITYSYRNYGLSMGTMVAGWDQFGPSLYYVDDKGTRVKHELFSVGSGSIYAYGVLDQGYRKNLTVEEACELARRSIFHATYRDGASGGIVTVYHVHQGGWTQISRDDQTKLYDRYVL

[8] = species: Homo sapiens; assay: To identify inhibition of the IFN signalling (Jak-Stat) pathway via expression of an eGFP reporter gene under the control of an IFN-stimulated response element (ISRE) containing MxA promoter.; type: functional; details: 30 µM
[9] = biological target: T4, Tyrosyl-tRNA synthetase, putative (Trypanosoma cruzi (strain CL Brener)) (UniProt Q4DSP6); assay: Trypanosoma cruzi tyrosyl tRNA synthetase (TcYRS) _High Tyrosine SOP; type: functional; details: 30 µM; also: in the data most compounds retested in dose-response had high values
T4 sequence (whole entry): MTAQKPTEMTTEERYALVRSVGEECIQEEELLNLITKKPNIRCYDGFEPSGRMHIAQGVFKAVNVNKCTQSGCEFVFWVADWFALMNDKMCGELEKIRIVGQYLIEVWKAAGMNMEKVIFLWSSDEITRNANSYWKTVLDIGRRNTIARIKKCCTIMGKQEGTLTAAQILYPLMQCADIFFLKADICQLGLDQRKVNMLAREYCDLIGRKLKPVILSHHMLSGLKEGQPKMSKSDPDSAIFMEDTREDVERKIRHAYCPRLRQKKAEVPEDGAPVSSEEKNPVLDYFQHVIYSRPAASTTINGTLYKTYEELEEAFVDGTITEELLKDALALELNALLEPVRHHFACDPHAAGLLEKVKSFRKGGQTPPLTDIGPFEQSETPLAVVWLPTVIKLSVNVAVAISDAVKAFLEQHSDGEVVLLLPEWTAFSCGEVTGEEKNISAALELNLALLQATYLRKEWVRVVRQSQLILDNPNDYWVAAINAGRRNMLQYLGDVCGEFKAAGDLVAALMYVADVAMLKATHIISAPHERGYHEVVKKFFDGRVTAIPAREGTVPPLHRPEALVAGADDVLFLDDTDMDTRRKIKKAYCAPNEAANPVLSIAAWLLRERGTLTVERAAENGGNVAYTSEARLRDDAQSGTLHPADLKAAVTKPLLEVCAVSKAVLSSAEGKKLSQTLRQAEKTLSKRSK

[10] = biological target: T4, Tyrosyl-tRNA synthetase, putative (Trypanosoma cruzi (strain CL Brener)); assay: Trypanosoma cruzi tyrosyl tRNA synthetase (TcYRS) SOP; type: functional; details: 30 µM
[11] = biological target: Chromo domain-containing protein 1 (Saccharomyces cerevisiae (strain ATCC 204508 / S288c) (Baker's yeast)) (UniProt P32657); assay: ScCHD-1 Enzyme Inhibition Assay; type: functional; details: 30 µM; also: in the data most compounds retested in dose-response had high values
Sequence of Chromo domain-containing protein 1 (Saccharomyces cerevisiae (strain ATCC 204508 / S288c) (Baker's yeast)) (P32657 whole entry, the tested form may be a part): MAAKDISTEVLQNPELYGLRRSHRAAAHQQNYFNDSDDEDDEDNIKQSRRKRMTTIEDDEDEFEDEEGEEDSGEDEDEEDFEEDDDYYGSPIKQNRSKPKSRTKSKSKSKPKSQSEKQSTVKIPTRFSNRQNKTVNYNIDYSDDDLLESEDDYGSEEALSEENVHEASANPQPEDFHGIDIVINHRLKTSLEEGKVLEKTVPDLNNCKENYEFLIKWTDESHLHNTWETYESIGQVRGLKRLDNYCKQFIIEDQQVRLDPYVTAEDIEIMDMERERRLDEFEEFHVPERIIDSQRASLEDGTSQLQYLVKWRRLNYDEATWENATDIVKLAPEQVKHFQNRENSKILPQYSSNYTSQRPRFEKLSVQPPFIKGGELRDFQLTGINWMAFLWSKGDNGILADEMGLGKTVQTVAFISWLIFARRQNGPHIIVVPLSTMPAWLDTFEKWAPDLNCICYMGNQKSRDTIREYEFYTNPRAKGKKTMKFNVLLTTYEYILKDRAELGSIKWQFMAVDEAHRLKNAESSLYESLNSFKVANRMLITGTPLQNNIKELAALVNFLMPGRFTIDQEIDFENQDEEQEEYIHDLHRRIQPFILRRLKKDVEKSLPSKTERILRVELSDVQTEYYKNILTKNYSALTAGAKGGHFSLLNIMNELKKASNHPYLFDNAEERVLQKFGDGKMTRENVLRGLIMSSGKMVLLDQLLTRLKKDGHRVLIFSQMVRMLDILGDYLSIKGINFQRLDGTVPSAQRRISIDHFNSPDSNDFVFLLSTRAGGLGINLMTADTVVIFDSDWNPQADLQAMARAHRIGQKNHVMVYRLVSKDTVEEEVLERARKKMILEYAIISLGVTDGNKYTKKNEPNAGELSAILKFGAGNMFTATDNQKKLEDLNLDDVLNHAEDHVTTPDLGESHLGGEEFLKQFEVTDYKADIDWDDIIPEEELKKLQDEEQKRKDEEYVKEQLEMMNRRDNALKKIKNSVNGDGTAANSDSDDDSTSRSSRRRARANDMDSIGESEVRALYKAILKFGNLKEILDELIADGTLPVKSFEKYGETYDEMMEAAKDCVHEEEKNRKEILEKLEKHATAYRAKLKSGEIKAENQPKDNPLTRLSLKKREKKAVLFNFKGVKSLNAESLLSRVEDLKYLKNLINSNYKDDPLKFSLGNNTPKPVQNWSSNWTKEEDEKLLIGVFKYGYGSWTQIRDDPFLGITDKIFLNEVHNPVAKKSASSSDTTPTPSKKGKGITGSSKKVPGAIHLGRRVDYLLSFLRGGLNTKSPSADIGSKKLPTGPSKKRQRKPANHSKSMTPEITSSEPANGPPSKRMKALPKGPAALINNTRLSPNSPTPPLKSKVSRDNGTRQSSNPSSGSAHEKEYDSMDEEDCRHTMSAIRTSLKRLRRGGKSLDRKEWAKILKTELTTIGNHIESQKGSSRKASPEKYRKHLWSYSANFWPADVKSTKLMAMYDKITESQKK

SMILES	Percent Effect [1] [%]	Percent Effect [2] [%]	Percent Effect [3] [%]	Percent Effect [4] [%]	Percent Effect [5] [%]	Percent Effect [6] [%]	Percent Effect [7] [%]	Percent Effect [8] [%]	Percent Effect [9] [%]	Percent Effect [10] [%]	Percent Effect [11] [%]
CC(C)C(Sc1nnnn1C1CC1)C(=O)NCc1cccnc1 (stereo unspecified)	-3.26	5.2	3.52	-3.03	-5.24	17.8	13.3	27.7	6.8	19.5	-3.93
Cc1cccc(C(=O)NCc2ccnc(N(C)C)c2)n1	1.73	-5.2	2.32	6.58	-3.04	2.32	3.15	15.9	0	-37.6	8
Cc1cc(C)n(CC(=O)N2CCC(NS(C)(=O)=O)CC2)n1	-2.87	15.8	1.32	0.107	-1.69	-2.3	8.69	-0.413	5.39	12.2	-9.21
CCCn1ccc(C(=O)N2CCC(C)CC2)n1	-3.61	10.4	1.17	5.81	0.295	-44.1	6.49	-8.22	8.6	18.5	-1.29
Cc1cnn(CC2CCCCN2C(=O)c2ccnc(N(C)C)c2)c1 (stereo unspecified)	-4.87	10.4	2.75	9.97	-0.49	4.42	13.8	5.85	2.86	9.41	-16.5
Cc1nc(CN2CCCC(N(C)CCc3cccs3)C2)no1 (stereo unspecified)	-2.72	12.5	-8.86	8.38	-1.65	2.21	11.4	10.9	7.37	2.56	-2.19
CSCC(C)(O)CNC(=O)c1ccc(Br)cc1C (stereo unspecified)	0.706	0	2.08	-6.13	-1.27	-1.74	8.15	-5.12	2.15	6.17	0.55
Cc1csc(C2CCCCN2C(=O)CN(C)C2CC2)n1 (stereo unspecified)	1.03	-13.9	0.541	-1.97	2.56	-2.37	8.75	-15.9	1.04	5.06	9.83
Cc1noc(C(C)C)c1C(=O)NS(=O)(=O)c1ccc2c(c1)OCCCO2	-0.953	2.63	4.57	1.83	4.19	-3.55	6.23	24.3	0	5.2	15.4
CN(C)C(=O)NC1COC2(CCN(Cc3ccccc3)CC2)C1 (stereo unspecified)	-6.16	0	7.68	-1.66	-3.94	1.17	6.26	21.5	-3.19	-6.41	-1.6
COCCNc1nc(C2CCCC2)nc2c1CCNCC2	-0.492	-2.7	-0.634	-1.74	4.83	1.91	-38.6	-3.26	10.1	19.5	-2.52
O=C(C1CC1)N1CCCC1C1CCN(Cc2ccccc2)CC1 (stereo unspecified)	-2.89	2.63	6.02	-2.3	0.682	-4.73	4.31	-4.47	4.25	5.2	-2.33
CS(=O)(=O)NCC(=O)NC1CCc2nccn2C1 (stereo unspecified)	0.138	5.33	-3.96	-2.36	-7.69	1.56	12.7	2.1	4.92	8.64	-13.2
Cc1ccccc1CS(=O)(=O)NCCCN1CCCCC1	-6.3	5.33	6.44	24.2	0.292	2.6	6.63	7.26	1.64	3.7	-2.2
CCNC(=O)[C@@H]1C[C@H](NC(=O)c2ccccc2C#N)CN1CCCSC	-6.15	-2.74	-0.485	8.44	0.794	0.399	11.4	-3.71	2.08	18.5	1.18
O=C(N[C@@H]1CCNC[C@H]1O)c1ccc(F)c(Cl)c1	-3.79	5.41	0.871	3.76	-3.09	-1.43	1.21	-2.61	3.7	9.76	-2.77
